RORgamma inh: blocks mouse ROR gamma transcriptional activity | hit rate 5.4% among 310,000 | Potency, µM (titrated, usually from 53.6 µM), without a hit: top-dose activity change, negative = inhibition, most hits filed as inhibitors | AID 2551 | Drosophila S2 Gal4-RORgamma UAS-luciferase reporter, 20 h | P51450; note: nearly all actives have a fitted effect of over 60% in size
Target sequence (P51450 whole entry, looked up, the tested form may be a part): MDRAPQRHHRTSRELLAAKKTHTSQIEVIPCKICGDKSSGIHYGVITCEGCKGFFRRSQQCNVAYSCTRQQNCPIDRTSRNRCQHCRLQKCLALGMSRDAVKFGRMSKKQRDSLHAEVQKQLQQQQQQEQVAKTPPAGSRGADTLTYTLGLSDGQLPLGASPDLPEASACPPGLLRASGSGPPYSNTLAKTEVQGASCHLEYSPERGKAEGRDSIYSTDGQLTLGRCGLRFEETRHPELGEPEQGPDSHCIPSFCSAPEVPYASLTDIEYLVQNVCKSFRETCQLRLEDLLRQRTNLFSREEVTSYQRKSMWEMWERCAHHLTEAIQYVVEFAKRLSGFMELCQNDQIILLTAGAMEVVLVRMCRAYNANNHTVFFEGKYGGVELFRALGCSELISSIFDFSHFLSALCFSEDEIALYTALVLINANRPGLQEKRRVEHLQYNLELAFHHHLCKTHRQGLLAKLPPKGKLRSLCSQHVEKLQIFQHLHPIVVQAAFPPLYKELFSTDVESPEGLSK
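Using a luciferase readout, inhibitors were identified by reduced reporter activity in Drosophila cells coexpressing a copper-inducible Gal4–ROR gamma fusion and UAS-driven Photinus luciferase, incubated 20 hr after 700 uM copper sulfate.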
ELG1 repair inh: ELG1-dependent DNA repair inhibition | HEK293T ELG1-luciferase reporter, luminescence, 16 h; DNA damage induced by 5-fluorouridine | Potency, µM (highest dose often 46.1 µM), inactives show top-dose activity change, negative = inhibition, actives largely listed as inhibitors | hit rate 2.3% among 330,000 | AID 504467; note: nearly all actives have a fitted effect of over 55% in size
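DMSO vehicle served as the neutral condition. Each well held 2,000 cells given 5-fluorouridine plus compound; after 16 hr at 37 °C/5% CO2, ONE-Glo was added and luciferase measured 30 min later.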
Gal4-VP16 FLuc: inhibits Gal4-VP16 luciferase reporter, ROR gamma counter-screen. hit rate 3.5% among 310,000. Potency, µM (series often up to 53.6 µM), for inactives: top-dose activity, negative = inhibition, most hits filed as inhibitors. AID 2546. Drosophila S2 Gal4-VP16 UAS-luciferase, luminescence, 20 h;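 note: Gal4-VP16 expression switched on by copper sulfate through the metallothionein promoter; nearly all actives have a fitted effect of over 50% in size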
DT40 TDP1 CPT: DT40-hTDP1 cell growth loss with CPT | chicken DT40 Tdp1-/-;hTDP1 cells + 20 nM CPT, ATP luminescence, 48 h | Potency, µM (doses to about 46.2 µM), for inactives: top-dose activity change, negative = growth inhibition, hits mostly inhibitors | hit rate 12% among 420,000 | AID 686979; note: nearly all actives have a fitted effect of over 55% in size
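Cell growth measured by CellTiter-Glo luminescence after a minimum 48 h, 37 C compound exposure with 20 nM CPT in Tdp1-knockout DT40 cells stably expressing hTDP1, seeded 400/well; qHTS titration format.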
12-LOX inh: ALOX12 (human) lipoxygenase inhibition; P18054; purified 12hLO, xylenol orange hydroperoxide absorbance; Potency, µM (top dose mostly 108 µM), inactives show at the top dose activity change, negative = inhibition, actives largely listed as inhibitors; hit rate 1.1% among 580,000; AID 1671190
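Purified human 12hLO (150 nM final) in 25 mM Hepes, 0.01% Triton X-100, pH 7.0 was preincubated 15 min at room temperature with compound. Then 40 uM arachidonic acid was added, 30 min. Hydroperoxide was read by Fe-XO absorbance ratio 573/405 nm.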
DT40 TDP1 no CPT: qHTS for Inhibitors of human tyrosyl-DNA phosphodiesterase 1 (TDP1): qHTS in cells in absence of CPT. DT40 Tdp1-/- hTDP1 cells, no CPT, ATP luminescence, 48 h. Potency, µM (titrated, usually from 46.2 µM), for inactives: at the highest dose activity change, negative = growth inhibition, most hits filed as inhibitors. hit rate 15% among 420,000; note: nearly all actives have a fitted effect of over 55% in size
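Readout: luminescence from CellTiter-Glo after 30 min in the dark at RT. Cells: DT40 Tdp1-/- with stable hTDP1, 400/well. Exposure: compounds alone, ≥48 hr, 37 °C.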
* marks the source's active call; other numbers are inactive results; ? = inconclusive; . = no result given; [ ] = dose if it differs, or a comment. A selection: hits, their analogues and other compounds. The true share with any hit is near 15%. Calls come from the whole dose curve; as a rule, active = well fitted curve in the direction sought with a large enough effect; inconclusive = small, poorly fitted or top-dose-only effect, or another doubt; inactive = no such curve, though single readings can be large; an effect the other way counts as inactive or inconclusive. % is set by controls: 0 for no effect and ±100 for the full control effect; potency is the fitted concentration of half-maximal effect.

SMILES	RORgamma inh	ELG1 repair inh	Gal4-VP16 FLuc	DT40 TDP1 CPT	12-LOX inh	DT40 TDP1 no CPT
COc1cccc(CC(=O)NC2CCN(C(=O)N3CC4CC(C3)[C@H]3CCCC(=O)N3C4)CC2)c1 (stereo partly drawn)	.	.	.	.	34%	.
O=C(c1ccncc1)N1CCC2(CC1)CCN(c1ccc(-c3ccccc3)cc1)CC2	-15%	.	-30%	6.5µM*	-26%[57.4 µM]	?
CC1(CCCCc2ccccc2)COc2ccc(C(=O)NCCN3CCOCC3)cc2N1 (stereo not drawn)	.	.	.	.	100µM*	.
O=C(NC(=S)Nc1ccc(N2CCCC2)cc1)c1ccccc1[N+](=O)[O-]	4µM*	11%	5µM*	-9%	23%	-29%
Cc1cc(C)cc(NC(=O)c2cc3n(n2)CC(c2ccc4c(c2)OCO4)OC3)c1 (stereo not drawn)	.	.	.	.	8%	.
COCCNc1nc(NCc2ccc(C(C)C)cc2)c2sccc2n1	.	.	.	12µM*	?	12µM*
O=C(O)Cc1sc(N/N=C\c2ccccc2)nc1-c1ccccc1	-28%	14%	-25%	-9%	45µM*	23µM*
CC(=O)NNc1nc(-c2ccc(C)cc2)cs1	-9%	?	27%	11%	-1%	-18%
CC1(C(=O)NCc2ccccc2)Cc2c(-c3ccccc3)ccnc2O1 (stereo not drawn)	.	.	.	?	-1%	4.1µM*
Cc1ccc(NC(=S)NC(=O)C2CCCC2)cc1C	3.5µM*	?	4.5µM*	?	?	?
Cc1ccccc1-c1nc(CN2CCCC(C(=O)NCc3ccc(Cl)cc3)C2)c(C)o1 (stereo not drawn)	.	.	.	-23%	?	?
CCOc1ccccc1CN1CCC2(CCN(C(=O)Nc3ccccc3)CC2)Oc2ccccc21	.	.	.	.	25µM*	.
CCCCn1nc(C(=O)NC2CCCCCC2)c2ccccc2c1=O	.	18µM*	.	?	-19%	13µM*
COc1cccc(CC(=O)N2[C@@H]3CC[C@H]2CC(NC(=O)c2ccncc2)C3)c1 (stereo partly drawn)	.	.	.	.	30%	.
CCC1(OC(=O)CN(C)C)C(=O)OCc2c1cc1n(c2=O)Cc2cc3c(N)cccc3nc2-1 (stereo not drawn)	.	.	.	0.16µM*	.	0.18µM*
Cc1ccccc1Nc1cc(C)c2ccccc2n1	.	.	.	.	4%	.
Cc1ccc(Cn2ncc3c(N4CCN(Cc5ccc(Cl)cc5)CC4)ncnc32)cc1	?	5.8µM*	?	18µM*	-31%	16µM*
COc1cc(NC(=O)CN(C)S(=O)(=O)c2ccc3c(c2)CC(C)N3C(C)=O)cc(OC)c1OC (stereo not drawn)	26%	?	-4%	?	-1%	?
O=C(/C=C/c1ccc(-c2ccccc2Cl)o1)c1ccc(F)cc1	.	.	.	.	11µM*	.
C/C(=N\NC(=O)c1ccc(Cn2cc([N+](=O)[O-])cn2)o1)c1cccc(NC(=O)C(C)C)c1	-7%	?	4%	?	6%	?
Cc1nc2cnc(N3CCN(C)CC3)nc2n(Cc2ccc(F)cc2)c1=O	-7%	.	5%	-3%	?	-23%
CCc1ccc(NC(=S)Nc2ccc3[nH]c(=O)[nH]c3c2)cc1	13µM*	1%	-65%	-1%	-22%	-11%
CCn1c(=O)cc(SCC(=O)NCc2cccnc2)c2ccccc21	-37%	?	12%	-6%	-3%	-23%
COc1ccc(O)c(CN2CCC3(CC2)c2ccccc2[C@@H](NC(=O)c2cccc(F)c2)[C@@H]3OC)c1	.	.	.	-6%[9.04 µM]	?	16µM*
CCc1sc(C(=O)OCC(=O)c2ccc3c(c2)OCCO3)cc1C	.	.	.	.	-3%	.
SMILES	RORgamma inh	ELG1 repair inh	Gal4-VP16 FLuc	DT40 TDP1 CPT	12-LOX inh	DT40 TDP1 no CPT
CCCSc1nc(N)c2c3c(sc2n1)CN(C)CC3	34%	?	15%	-26%	.	23µM*
CCCCCCCCOc1ccc(/C=C/C(=O)O)cc1	.	.	.	.	59%	.
CCCNC(=O)CSc1nc2ccccc2nc1C	.	.	.	.	48%	.
Cc1cc(C(=O)OCC(=O)Nc2sc3c(c2C#N)CCC(C)C3)c2ccccc2n1 (stereo not drawn)	30%	?	3%	13%	40µM*	2%
O=C(Nc1cc(Cl)cc(Cl)c1)c1cc(S(=O)(=O)N2CCC3(CC2)OCCO3)ccc1F	.	.	.	21µM*	-13%	?
C/C(CC(=O)Nc1ccc(N(C)C)cc1)=N\NC(=O)c1ccc(C(C)(C)C)cc1	?	4%	4µM*	-22%	35%	-27%
O=C(Nc1ccccc1Cl)O/N=C/c1ccc(F)cc1	.	.	.	-1%	0%	-7%
S=C(NCCC(c1ccccc1)c1ccccc1)Nc1ccccc1Cl	13µM*	-6%	?	?	?	?
CC1=C(/C=C/C(C)=C/C=C/C(C)=C\CO)C(C)(C)CCC1	.	.	.	18µM*	17%	?
C1=C(CCNc2nnnn2-c2ccccc2)CCCC1	-2%	?	-6%	18µM*	-5%	?
COCCN1CC(CO)C2(CCN(Cc3cc(F)ccc3F)CC2)C1 (stereo not drawn)	.	.	.	.	53%	.
CN(C)/C=C/C(=C\C(=O)C(F)(F)F)Nc1ccc(C(F)(F)F)cc1	0%	-15%	-2%	?	-20%	18µM*
CN1CCN(S(=O)(=O)c2cccc(C(=O)N(C)Cc3c(F)cccc3Cl)c2)CC1	.	0%	.	?	?	?
O=C(CSc1ccc2ccccc2n1)N1CCC(c2noc3ccc(F)cc23)CC1	?	?	-25%	16µM*	-22%	12µM*
Cc1ccc(OCc2nc(-c3ccc(C(=O)N4CCN(c5cc(Cl)ccc5C)CC4)cc3)oc2C)cc1	.	.	.	23µM*	-2%	12µM*
Cc1noc(C)c1NC(=O)N(C)C[C@H]1OCCCC[C@@H](C)Oc2ccc(NC(=O)Nc3ccc(F)cc3)cc2C(=O)N([C@@H](C)CO)C[C@H]1C	.	.	.	?	-56%	18µM*
CC(=O)N1CCCc2cc(S(=O)(=O)N3CCCC(C(=O)NCc4ccc(C)cc4)C3)ccc21 (stereo not drawn)	-2%	-13%	2%	18µM*	-6%	23µM*

From PubChem
